From PubChem
This is a sample that favours compounds with a hit; in the whole collection about 12% have one here.
PLK1 PBD block = qHTS for Inhibitors of PLK1-PDB (polo-like kinase 1 - polo-box domain): Primary Screen | Serine/threonine-protein kinase PLK1 (Homo sapiens), P53350 | Plk1 PBD binding of FITC phosphopeptide, fluorescence polarization | Potency, µM, usual class: inhibitors | 360,000 tested, 2.8% active | AID 720504, 2013; note: series mostly up to about 57 µM; nearly all actives have a fitted effect of over 65% in size
BAZ2B inh = qHTS Assay for Inhibitors of BAZ2B. AlphaScreen BAZ2B-H3K14Ac peptide displacement. Potency, µM (top dose mostly 114 µM), most hits filed as inhibitors. 360,000 tested, 4.4% active; note: nearly all actives have a fitted effect of over 60% in size
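In this displacement format the biotinylated H3(5-23) peptide acetylated at Lys14 serves as ligand at 50 nM, with BAZ2B at 50 nM in PBS pH 7.4 containing 0.01% Tween-20. Donor and acceptor beads are 10 ug/mL final.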
HP1b binding inh = HTS for Inhibitors of HP1-beta Chromodomain Interactions with Methylated Histone Tails. AlphaScreen HP1-beta / biotin-H3K9me3 peptide binding. Chromobox protein homolog 1 (Homo sapiens), P83916. 390,000 tested, 0.56% active. AID 540317, 2011. Potency, µM (top dose mostly 114 µM), usual class: inhibitors; note: nearly all actives have a fitted effect of over 70% in size
Target sequence (P83916 whole entry, looked up): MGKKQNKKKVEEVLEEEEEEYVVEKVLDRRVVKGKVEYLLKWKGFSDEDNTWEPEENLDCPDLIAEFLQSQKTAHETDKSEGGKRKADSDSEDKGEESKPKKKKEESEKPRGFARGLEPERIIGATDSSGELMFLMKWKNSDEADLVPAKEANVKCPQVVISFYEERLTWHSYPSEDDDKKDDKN
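AlphaScreen: HP1-beta (50 nM) preformed 30 min with biotin-H3(1-18)K9me3 peptide (50 nM) in PBS pH 7.4, 0.01% Tween-20. Compound added for 30 min at RT, then streptavidin donor/nickel chelate acceptor beads (10 ug/mL) for 30 min.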
JMJD2A Tudor inh = qHTS Assay for Inhibitors of JMJD2A-Tudor Domain | AlphaScreen JMJD2A-Tudor / H3K4me3 peptide binding | 390,000 tested, 4.4% active | AID 504339, 2011 | Potency, µM (titrated, usually from 114 µM), hits mostly inhibitors | Lysine-specific demethylase 4A (Homo sapiens), O75164; note: nearly all actives have a fitted effect of over 50% in size
G9a block = qHTS Assay for Inhibitors of Histone Lysine Methyltransferase G9a | Histone-lysine N-methyltransferase EHMT2 (Homo sapiens), Q96KQ7 | G9a H3K9 monomethylation, AlphaScreen, 2 h | Potency, µM (top dose mostly 102 µM), actives largely listed as inhibitors | 350,000 tested, 8.8% active; note: nearly all actives have a fitted effect of over 75% in size
Target sequence (Q96KQ7 913-1193 limits assumed): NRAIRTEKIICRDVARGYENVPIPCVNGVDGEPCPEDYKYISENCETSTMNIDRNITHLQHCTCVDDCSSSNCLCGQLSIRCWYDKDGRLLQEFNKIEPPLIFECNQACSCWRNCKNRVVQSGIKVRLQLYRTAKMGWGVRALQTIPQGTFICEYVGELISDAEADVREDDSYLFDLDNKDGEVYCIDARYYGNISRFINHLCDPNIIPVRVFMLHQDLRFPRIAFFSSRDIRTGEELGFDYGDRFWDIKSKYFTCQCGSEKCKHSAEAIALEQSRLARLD
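Step 1: enzyme (final 20 nM) with compound, 15 min RT. Step 2: substrate peptide 500 nM and SAM 20 uM, 2 h RT. Step 3: anti-H3K9me1 antibody and AlphaScreen beads, 10 min, then plate read.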
Sfp PPTase inh = qHTS Assay for Inhibitors of Bacillus subtilis Sfp phosphopantetheinyl transferase (PPTase). Potency, µM, most hits filed as inhibitors. Biochemical Sfp PPTase activity, qHTS. 4'-phosphopantetheinyl transferase ffp (Bacillus subtilis), Q9F4F7. 310,000 tested, 3.5% active;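 note: the enzyme is Sfp with the accession as filed and its product quenches rhodamine fluorescence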
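Fluorescence-quenching assay: 15 nM Sfp-PPTase preincubated 15 min at room temperature with compound, then 5 uM rhodamine-CoA and 12.5 uM BHQ-2-labelled YbbR peptide added. Fluorescence (ex 525/em 598 nm) read at start and after 30 min; difference gives rate.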
A number is an active result; i = inactive; ? = inconclusive; nt = no result shown; ! = repeats disagree; [ ] = dose if it differs, or a comment. Calls come from the whole dose curve; as a rule, active = well fitted curve in the direction sought with a large enough effect; inconclusive = small, poorly fitted or top-dose-only effect, or another doubt; inactive = no such curve, though single readings can be large; an effect the other way counts as inactive or inconclusive.

SMILES	PLK1 PBD block	BAZ2B inh	HP1b binding inh	JMJD2A Tudor inh	G9a block	Sfp PPTase inh
FC(F)(Cl)c1nnc2ccc(Sc3ccccn3)nn12	21.2µM	i	i	i	25.1µM	i
O=C(O)CCc1ccc(-c2ccccc2)n1CC(=O)Nc1ccccc1C(F)(F)F	nt	i	i	i	i	nt
Cc1ccc(COc2ccsc2-c2n[nH]c(=S)n2C)cc1	i	?	i	i	nt	i
COc1cccc(NC(=O)CSc2ccc3nnc(-c4ccncc4)n3n2)c1	i	i	i	i	50µM	i
O=C(CN(c1ccc(Cl)cc1)S(=O)(=O)c1ccc(Cl)c([N+](=O)[O-])c1)NCCc1ccc(F)cc1	i	i	i	i	i	i
COCCn1c(-c2ccc(OC)cc2)cnc1SCC(=O)Nc1cc(C)on1	i	i	i	i	79µM	i
Cc1cc2occ(CC(=O)OCC(=O)Nc3sc4c(c3C#N)CCC(C)C4)c2cc1C (stereo not given)	i	i	i	i	?	i
O=C(NCCOc1ccccc1)c1ncn[nH]1	i	50.1µM	i	39.8µM	?	i
CC(=O)c1sc2nc(-c3ccc(C)cc3)c3c(c2c1N)CCCC3	i	i	i	i	i	35.5µM
CC1Sc2ccc(S(=O)(=O)CCC(=O)NCc3ccccc3)cc2NC1=O (stereo not given)	?	i	?	79µM	i	i
Cc1sc2nc(SCC(=O)C(C)(C)C)n(Cc3ccco3)c(=O)c2c1C	i	i	i	i	i	i
Cc1cc(C(=O)CSc2nnnn2C)c(C)n1-c1ccc2c(c1)OCCO2	i	?	i	?	?	44.7µM
O=C(O)CCC(=O)NNc1ncnc2ccccc12	i	?	i	i	i	56µM
Cc1sc2nc3ccc(N4CCCCC4)nn3c(=O)c2c1C	?	i	i	i	32µM	i
c1ccc2c3c([nH]c2c1)[C@@H]1[C@H]2CC[C@H]([C@H]4CCCN[C@H]42)N1CC3	nt	nt	nt	nt	10µM	i
CC(=O)c1ccc(S(=O)(=O)Nc2c(C)nn(C)c2C)cc1	i	i	i	i	45µM	nt
O=C(CSc1ncn(-c2ccccc2)n1)Nc1nncs1	i	i	i	i	?	i
COc1ccc(/C=C2\SC(=S)N(CCCC(=O)N3CCOCC3)C2=O)cc1	i	nt	i	50.1µM	nt	nt
COc1ccc(OC)c(NC(=O)CCN2CC(C)OC(C)C2)c1 (stereo not given)	i	i	i	i	i	i
Cc1[nH][nH]c(=O)c1C(c1cc([N+](=O)[O-])ccc1O)c1c(C)[nH][nH]c1=O	?	i	i	i	i	i
CCC(=O)OCCNc1cc(SCCC(=O)OC)c2nonc2c1[N+](=O)[O-]	?	i	i	i	12.6µM	i
COc1ccc(OCC(=O)Nc2nccs2)cc1	i	i	i	i	?	i
Oc1cccc(NC(=S)Nc2ccc(SC(F)F)cc2)c1	i	i	i	i	i	i
Cc1nc(SCC(=O)O)c2oc3ccccc3c2n1	i	i	i	i	56µM	i
COc1ccc(N2CCN(C(=O)c3cccc(Br)c3)CC2)c([N+](=O)[O-])c1	26.7µM	39.8µM	?	22.4µM	?	i
SMILES	PLK1 PBD block	BAZ2B inh	HP1b binding inh	JMJD2A Tudor inh	G9a block	Sfp PPTase inh
Cc1ccc(Nc2nc(N)[nH]c(=O)c2N=O)cc1	i	i	i	i	i[12.7 µM]	?
CCOC(=O)CC(=O)CSc1nc2ccccc2c(=O)n1CCc1ccccc1	nt	i	i	i	i	nt
Cc1ccc2c(NCc3ccco3)nc(NC(C)C)nc2c1	i	nt	nt	nt	nt	nt
Cn1c(/C=C/c2ccc(Br)cc2)nc2ccccc2c1=O	i	i	i	i	i	i
COc1ccc(N2CCN(Cc3cc(=O)oc4ccc(C)cc34)CC2)cc1	i	i	i	i	i	i
CC(c1ccco1)N(C(=O)c1ccccc1NS(=O)(=O)c1cccc([N+](=O)[O-])c1)c1ccccn1 (stereo not given)	i	i	i	i	79.4µM	?
COc1ccc(CNc2nc(NCc3ccc(OC)cc3)n(C(=O)c3ccccc3[N+](=O)[O-])n2)cc1	i	i	i	?	6.3µM	i
CCOC(=O)c1[nH]cnc1C(=O)Nc1ccc(C)cc1	i	i	i	i	?	i
N#Cc1nc(COc2ccc(Cl)cc2Cl)oc1N1CCOCC1	i	44.7µM	i	?	?	i
CSc1nnc(NC(=O)c2nc(S(=O)(=O)Cc3ccccc3F)ncc2Cl)s1	?	i	i	22µM	28µM	?
CC(=O)/C(N=Nc1ccc2c(c1)OCCO2)=C(\C)O	i	i	i	?	i	i
CC(C)C(NC(=O)CN1C(=O)c2ccccc2C1=O)c1ccccc1 (stereo not given)	i	i	i	i	i	i
O=C(CCc1c[nH]c2ccccc12)N1CCN(c2ccc(O)cc2)CC1	27µM	i	?	i[11.4 µM]	35µM	?
COc1cc2c(cc1OC)C(c1ccc(F)cc1)N(c1cccc(C#N)c1)C(=O)C2 (stereo not given)	nt	i	i	i	i	nt
COc1cc(/C=C2\CCCc3c2nc2ccccc2c3C(=O)O)cc(Br)c1O	i	?	i	i	40µM	i
Cc1ccc2sc(-c3ccc(NC(=O)CCN4C(=O)c5ccccc5C4=O)cc3)nc2c1	nt	i	nt	nt	i	i
O=C(Nc1ccc(F)cc1F)c1cc(=O)n(-c2ccccc2)c(=O)[nH]1	i	i	i	i	i	i
O=C(O)COc1ccccc1/C=N/NC(=O)CSc1nnc(SCc2ccc(Cl)cc2)s1	i	?	i	i	i	i
O=C(NC1c2ccccc2-c2ccccc21)N1CCCCC1	i	i	i	i	i	i
CCC(NC(=O)NNC(N)=S)(C(F)(F)F)C(F)(F)F	i	i	i	i	?	45µM
CCN(CC)C(=O)Cn1cc(C(=O)C(=O)N2CC=C(c3ccccc3)CC2)c2ccccc21	i	i	i	i	50.1µM	i
CC(C)OC(=O)CC(=O)CSc1nc2c(cc1C#N)CCC2	i	i	i	i	44.7µM	i
O=S(=O)(Nc1ccc(Cl)cn1)c1ccc(F)cc1	i	i	i	i	nt	i
Cc1cccc(-n2c(C)nc3ccsc3c2=O)c1	i	nt	i	i	nt	nt
